Drawing on PMC7819943, “Rice protein-binding microarrays: a tool to detect cis-acting elements near promoter regions in rice”, this text covers binding signal for 58 sequences.

Over roughly 35,000 sequences, “fluorescence intensity (a.u.)” has its median near 10,000; the highest 2% begin near 52,000. This is one part of a sample in which the highest values are shown more often than they occur.

The experiment concerns the target T1, OsWOX13 (Oryza sativa, UniProt Q5QMM3 1-267).
T1 sequence: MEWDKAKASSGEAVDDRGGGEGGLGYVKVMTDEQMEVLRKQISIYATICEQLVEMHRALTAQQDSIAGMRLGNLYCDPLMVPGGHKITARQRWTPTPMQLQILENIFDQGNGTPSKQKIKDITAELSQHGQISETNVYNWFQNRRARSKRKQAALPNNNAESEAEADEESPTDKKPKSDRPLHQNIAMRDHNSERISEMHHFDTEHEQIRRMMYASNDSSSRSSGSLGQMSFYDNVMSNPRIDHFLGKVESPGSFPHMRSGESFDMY
Put plainly: protein-binding microarray (RPBM); PBS, 2% BSA, 51.3 ng/ul salmon testes DNA, 50 uM zinc acetate, 200 nM TF, 25 C, 1 h; high values mean tight binding. The following applies: protein: recombinant; tags: N-terminal polyhistidine and DsRed monomer fusion (pET32a); label: CyDye5-dUTP incorporated in the synthesized complementary strand; 3' TTTTT single-stranded linker to array surface; dsDNA, one strand shown. The method in brief:
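Transcription factors were each fused at the N-terminus to a polyhistidine tag plus DsRed and expressed in E. coli BL21-CodonPlus before Ni–NTA purification. Binding to a double-stranded custom Agilent array was carried out with 200 nM protein at 25 °C for 1 h in PBS, 2% BSA, salmon testes DNA and 50 µM zinc acetate. The binding signal is per-feature fluorescence intensity, in arbitrary units, on an Axon 4000B scanner.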
Consider “ATGATTACTAAAACTGTACTTAAAGGCAATGGTTTCTGTACGGAGTCACCTAGTGCAG”, for which the binding signal is 13900 fluorescence intensity (a.u.).

Consider “CATTGATTGGATCGTACGCTTGTGTTGCATGACCAATGATCGGAGTCACCTAGTGCAG”, for which the binding signal was 44200 fluorescence intensity (a.u.).

With “AATCCATGATTATCACATATTTACTGTAGAACTACATTGTCGGAGTCACCTAGTGCAG”, the binding signal was 11200 fluorescence intensity (a.u.).

Regarding “TTAAATATAGTTAATTAAACTAGCTAGCTCCTCCGATCCTCGGAGTCACCTAGTGCAG”, the binding signal is 12800 fluorescence intensity (a.u.).

Turning to “CTCTCTCCTTGGCCTCTTCCTCCCTGGTCGGTAGCGCAGCCGGAGTCACCTAGTGCAG”, the binding signal was 59600 fluorescence intensity (a.u.).

On to “CAAAATTGGCTCCTCACCCTTGTGCAGATGCAGCCTTCTTCGGAGTCACCTAGTGCAG”, for which the binding signal is 13700 fluorescence intensity (a.u.).

On to “GTAGGATTGGATGGATATAGGAGCCTGCCTTGCCTTCCTCCGGAGTCACCTAGTGCAG”, for which the binding signal is 6030 fluorescence intensity (a.u.).

“CTTTGTAGACTGACAGTGATAGTATTGTACTGCTATACGTCGGAGTCACCTAGTGCAG”: the binding signal was 9250 fluorescence intensity (a.u.).

On to “TGGGCGGTTAATTTGACTTCGATGTTCAGTACCTTGTGGGCGGAGTCACCTAGTGCAG”, for which the binding signal was 4180 fluorescence intensity (a.u.).

“CTAGTAATAACACTGACATCAATTAGCAATTTAGCATCCGCGGAGTCACCTAGTGCAG”: the binding signal was 13200 fluorescence intensity (a.u.).

Turning to “CTTGGCTGAAACAAATCAATTAACATCACAAACAGGAGAACGGAGTCACCTAGTGCAG”, the binding signal was 11300 fluorescence intensity (a.u.).

As to “TATTAATTTAATAAAATTAATTTGGTAATGTAAATATTATCGGAGTCACCTAGTGCAG”, the binding signal was 15600 fluorescence intensity (a.u.).

For “AACTTATATAAGTTAAATTTAAACTTATATGTTTGTGGGGCGGAGTCACCTAGTGCAG”, the binding signal was 4170 fluorescence intensity (a.u.).

Turning to “TCCTGTAACAGAATTGGAAAACCCAATCTGGCGACGGCTGCGGAGTCACCTAGTGCAG”, the binding signal is 9790 fluorescence intensity (a.u.).

Consider “ATATAAATCAAATTTACAACTTTGCTGTAGCTATAATTTGCGGAGTCACCTAGTGCAG”, for which the binding signal was 7160 fluorescence intensity (a.u.).

Turning to “TCATCGTGGTATTAATTATTTAATAATTATAAATATATTTCGGAGTCACCTAGTGCAG”, the binding signal is 10200 fluorescence intensity (a.u.).

Regarding “ATATAATTACAATACAATCGTAGTGTAATTACACTGTAACCGGAGTCACCTAGTGCAG”, the binding signal is 14800 fluorescence intensity (a.u.).

For “TCGTAAATTAATTATTAATAATATACTAATGGTATCCCCACGGAGTCACCTAGTGCAG”, the binding signal was 53900 fluorescence intensity (a.u.).

In the case of “AGTAGATTTTGACATGCTGTGTGTTAACAATGGGAGTAGACGGAGTCACCTAGTGCAG”, the binding signal is 3550 fluorescence intensity (a.u.).

On to “ACCCAGGCTTTGATTGCGATGATAAACCGAGCTCGCAGCACGGAGTCACCTAGTGCAG”, for which the binding signal is 13800 fluorescence intensity (a.u.).

Take “AGACTTAATTGTAACTGTGTACTACTACGAGCTTAATCAGCGGAGTCACCTAGTGCAG”: the binding signal was 28400 fluorescence intensity (a.u.).

On to “TACATCACTAATCACGTTGCTTCGATGACACCTCCTTCTTCGGAGTCACCTAGTGCAG”, for which the binding signal was 7440 fluorescence intensity (a.u.).

In the case of “TTGCAAAACTGGCTTAATTGATTCCATATTTCCATTCCACCGGAGTCACCTAGTGCAG”, the binding signal is 32200 fluorescence intensity (a.u.).

Consider “ATAATTGAGTAGATAATCCTTGCAATAATCCGCTCAATAACGGAGTCACCTAGTGCAG”, for which the binding signal is 8180 fluorescence intensity (a.u.).

“AGTTGATTGGTAAAGTGACATGCTTGAACACTGTTGGAGCCGGAGTCACCTAGTGCAG”: the binding signal is 54000 fluorescence intensity (a.u.).

Take “TAGGATTTGACCATAGTAAATTAATTTGGAGGAATTGTTTCGGAGTCACCTAGTGCAG”: the binding signal was 3990 fluorescence intensity (a.u.).

In the case of “AAGAATTGATAGATGAAACGTGATTAGATACTAACTATACCGGAGTCACCTAGTGCAG”, the binding signal was 41200 fluorescence intensity (a.u.).

Consider “TTTAATTAATTGTAGGACAAGATAGCAAACGTGTGGCTACCGGAGTCACCTAGTGCAG”, for which the binding signal is 59900 fluorescence intensity (a.u.).

Consider “ACTGATAACAAAATAATTTATAGGTAAAACTTTTAATATGCGGAGTCACCTAGTGCAG”, for which the binding signal is 7340 fluorescence intensity (a.u.).

Take “GATTAAGATTTTATCCGATTGATGATGCGCCGTAGCAGTGCGGAGTCACCTAGTGCAG”: the binding signal was 8650 fluorescence intensity (a.u.).

For “ATGGATATAAATTGATGAGTACAGTCCTGAGAACTGCAAGCGGAGTCACCTAGTGCAG”, the binding signal was 32600 fluorescence intensity (a.u.).

Turning to “TAGGTGACAGTTTATTTAATGCTATTGACACTATTCTAGCCGGAGTCACCTAGTGCAG”, the binding signal is 8640 fluorescence intensity (a.u.).

For “ATTAATTGGTCGTGTATTAGCAAACGATATATATATCGGTCGGAGTCACCTAGTGCAG”, the binding signal is 50500 fluorescence intensity (a.u.).

In the case of “TGTTTGGATGATTTTATGGATGATCACTTCTCTTTATTTACGGAGTCACCTAGTGCAG”, the binding signal is 3280 fluorescence intensity (a.u.).

As to “TATAACTAAAATTATATTTGTAAGTTTAGTTGATATGACACGGAGTCACCTAGTGCAG”, the binding signal is 6390 fluorescence intensity (a.u.).

As for “CTGATTTAAATTGAAAGCAACCGTCTTTTGATTTGTGTAGCGGAGTCACCTAGTGCAG”, the binding signal is 57100 fluorescence intensity (a.u.).

For “GCTAAATTCCTATCAAATTCAAGTTTAACACATTACTGCGCGGAGTCACCTAGTGCAG”, the binding signal was 13100 fluorescence intensity (a.u.).

“GAGCAGATGATTAGTGAAGGTGTAACCCCTAACATCGTTACGGAGTCACCTAGTGCAG”: the binding signal was 12900 fluorescence intensity (a.u.).

Regarding “GATATGAGTGACTAATTGACTTTGTGTTGATTTCGAGCAGCGGAGTCACCTAGTGCAG”, the binding signal is 34600 fluorescence intensity (a.u.).

“CAAACGGGTAATTAACTGGGATTAATTTGCCATAAGCCGACGGAGTCACCTAGTGCAG”: the binding signal is 53100 fluorescence intensity (a.u.).

Consider “TTAAAATTAAACTTTTGCAGTCTTTCTAATTTGCCTCCTCCGGAGTCACCTAGTGCAG”, for which the binding signal is 5220 fluorescence intensity (a.u.).

Take “CTTAATTAATATAATCGGCAGGAGCTCACTGTTTGTTAACCGGAGTCACCTAGTGCAG”: the binding signal is 52800 fluorescence intensity (a.u.).

Consider “TTCGGTTTTATTTTAATTGACATTTTGGACAATGATACGGCGGAGTCACCTAGTGCAG”, for which the binding signal is 27900 fluorescence intensity (a.u.).

Take “GTTAATGATTAATTAGAGCATTTGTTGTCTCAACTATTGTCGGAGTCACCTAGTGCAG”: the binding signal was 58600 fluorescence intensity (a.u.).

For “ACATTAATGATTAGAGACTATATTGTCTCTAACTGTTGTACGGAGTCACCTAGTGCAG”, the binding signal was 39900 fluorescence intensity (a.u.).

For “TCATAACTATTTTAATTGACATACAAACAATGAGGCGGCACGGAGTCACCTAGTGCAG”, the binding signal is 58300 fluorescence intensity (a.u.).

For the sequence “ACATTAATGATTAGAGACCATATTGTCATCAACTATTGTACGGAGTCACCTAGTGCAG”, the binding signal was 30800 fluorescence intensity (a.u.).

“GAAGTGATTGATATTTGAGCAATTAGTCCGTTGTCAGGGTCGGAGTCACCTAGTGCAG”: the binding signal was 62400 fluorescence intensity (a.u.).

Consider “TCAATTAATTAATTAATTAACTACACTTTCACACGAGTCTCGGAGTCACCTAGTGCAG”, for which the binding signal was 52700 fluorescence intensity (a.u.).

For the sequence “CTTAAACAAATGATAGTACGATCCCATCTGATTGGGTGTTCGGAGTCACCTAGTGCAG”, the binding signal was 7540 fluorescence intensity (a.u.).

In the case of “TGTCACAGGTAAATCACTGCAATTAGCGAGTCATGGCTCACGGAGTCACCTAGTGCAG”, the binding signal is 8530 fluorescence intensity (a.u.).

On to “CTAAAATTTAATTAATCATACGACAGTGAATTTCTCATTTCGGAGTCACCTAGTGCAG”, for which the binding signal was 20300 fluorescence intensity (a.u.).

For the sequence “TTTAATTGAACTTGAGTGGTCCAGGTATTAAATGTGGGTCCGGAGTCACCTAGTGCAG”, the binding signal is 52200 fluorescence intensity (a.u.).

Turning to “TTAATATAAAAGTAATTATTTAAATTGTAGAAACAATTTACGGAGTCACCTAGTGCAG”, the binding signal was 5710 fluorescence intensity (a.u.).

For the sequence “AATAACTGATGACTGTGAATGATTGATACGATGTAGTAGGCGGAGTCACCTAGTGCAG”, the binding signal was 65300 fluorescence intensity (a.u.).

In the case of “CGTAGAAGGGATTGGGTGAAATTACATGGGCATATAGGGACGGAGTCACCTAGTGCAG”, the binding signal was 4240 fluorescence intensity (a.u.).

As for “GTACCTACCAGTAATTAATCAGCAGGCTCACTGTAATCAACGGAGTCACCTAGTGCAG”, the binding signal was 3470 fluorescence intensity (a.u.).

For “ACATTCCAAAATTTGACCAAATTTGTTCACTCGTTGACTGCGGAGTCACCTAGTGCAG”, the binding signal is 3660 fluorescence intensity (a.u.).
